Results as given in PubChem BioAssay (NCI).
About 79,000 compounds went through this panel and 15% of them were active in at least one assay; those are over-represented in the sample as a whole. No stated cut-off is given here; in the data, active means growth inhibition above about 70%; inactive means the rest.

Assays:
[1] = NCI Yeast Anticancer Drug Screen. Data for the rad50 strain (AID 155);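 further: 0% = growth of vehicle-only cultures of the same strain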; details: S. cerevisiae rad50 strain growth inhibition; at 50.0 µM; active compounds read high
Summary of the method: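 DNA repair mutant yeast, compound exposure, growth read-out; inhibition is taken relative to vehicle.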

[2] = NCI Yeast Anticancer Drug Screen. Data for the mec2-1 strain (AID 157); details: S. cerevisiae mec2-1 strain, at 50.0 µM, active compounds read high
Summary of the method: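 Strain: mec2-1 (DNA repair/cell cycle alteration). Compound exposure, then growth measured; inhibition expressed relative to vehicle.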

[3] = NCI Yeast Anticancer Drug Screen. Data for the sgs1 mgt1 strain (AID 161);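 further: 0% = growth of cultures given vehicle only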; details: S. cerevisiae sgs1 mgt1 strain, at 50.0 µM, active compounds read high
Summary of the method: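 Inhibition of yeast growth, normalised to vehicle-treated controls, is reported for a strain bearing genetic alterations in DNA damage repair.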

[4] = NCI Yeast Anticancer Drug Screen. Data for the cln2 rad14 strain (AID 165);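 further: 0% = growth equal to vehicle treated cultures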; details: S. cerevisiae cln2 rad14 strain, at 50.0 µM, active compounds read high
Summary of the method: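 Compounds are applied to the cln2 rad14 yeast strain, and growth is then compared with that of vehicle-treated cultures to give inhibition.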

[5] = NCI Yeast Anticancer Drug Screen. Data for the bub3 strain (AID 167); details: S. cerevisiae bub3 mutant strain, at 50.0 µM, active compounds read high
Summary of the method: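 In this screen, a yeast mutant lacking normal mitotic checkpoint function is challenged with compound. Relative growth versus vehicle gives the inhibition value.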

[6] = NCI Yeast Anticancer Drug Screen. Data for the mlh1 rad18 strain (AID 175); details: S. cerevisiae mlh1 rad18 strain growth inhibition; at 50.0 µM; active compounds read high
Summary of the method: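 Read-out is yeast growth inhibition, calculated against vehicle-only controls. The compound was applied to a strain engineered with DNA damage repair alterations.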

Measured: growth inhibition

CCCCCCCCCCCCCCCCOc1ccc(S(=O)(=O)N/N=c2/sc(-c3ccccc3Cl)nn2C)cc1C(=O)O
inactive: [1] -18.6% | [2] -20.2% | [3] 13.3% | [4] -18.2% | [5] 6.9% | [6] -4.15%

Nc1nc(C=O)c(CCc2ccccc2)c(=O)[nH]1
inactive: [1] 6.8% | [2] 8.95% | [3] -7.8% | [4] -28.7% | [5] -11% | [6] -12.4%

S=C(Cl)Sc1ccc(-c2ccc(SC(=S)Cl)cc2)cc1
inactive: [1] 2.7% | [2] -2.5% | [3] -10.4% | [4] -5.6% | [5] 6.1% | [6] -7.9%

COc1ccc(/C(=C/n2ccnc2)C(=O)c2ccc(OC)c(OC)c2)cc1
inactive: [1] -41.6% | [2] -18.7% | [3] -44.8% | [4] 5.8% | [5] -25.4% | [6] -44.5%

Brc1cccc(-c2nnc(-c3ccccc3)o2)c1
inactive: [1] -4.15% | [2] -11.7% | [3] -8.4% | [4] -41.5% | [5] -0.4% | [6] -12.1%

C=CCn1c(=O)c(C(=O)Nc2nc(C34CC5CC(CC(C5)C3)C4)cs2)c(O)c2ccccc21
inactive: [1] -22.7% | [2] -4.6% | [3] -14.1% | [4] 4.4% | [5] 4.5% | [6] -19.1%

CCOP(=O)(OCC)C(F)(F)Cc1cnc(C)c2c1COC(C)(C)O2
inactive: [1] -14.8% | [2] -34.8% | [3] -32.5% | [4] -16.7% | [5] 17.9% | [6] -27.3%

O=[N+]([O-])c1ccc(N=CNc2ccc([N+](=O)[O-])cc2)cc1
inactive: [1] -15.9% | [2] -13.1% | [3] -1.5% | [4] -12% | [5] 17.1% | [6] -6.65%

C/C=C/C=N/SC(c1ccccc1)(c1ccccc1)c1ccccc1
inactive: [1] 9.35% | [2] -7% | [3] -5.05% | [4] 4.45% | [5] -26.1% | [6] 13.6%

CC(C)(CN1CCCCC1)C(=O)/C=C/c1ccc(Br)cc1
inactive: [1] 66.9% | [2] 22.8% | [3] 59.6% | [4] 41.4% | [5] 47.8% | [6] 55.6%

CC(C)OP(=O)(c1ccccc1)c1ccc2c(c1)OCCOCCOCCOCCO2 (stereo unspecified)
inactive: [1] -3.05% | [2] -2.2% | [3] 0.75% | [4] 7.05% | [5] -2.1% | [6] 24.7%

CC1c2ccccc2Cn2cc3c(c21)C(=O)c1cccc(OP(=O)(O)OCc2ccccc2)c1C3=O (stereo unspecified)
inactive: [1] 2.2% | [2] 12.6% | [3] 13.1% | [4] 3.45% | [5] 5.1% | [6] 11.9%

Cn1c[n+](C)c([S-])n1
inactive: [1] -13.2% | [2] 2.6% | [3] -12.1% | [4] -8.45% | [5] 3% | [6] -5.25%

N#Cc1ccccc1NC(=O)C(=O)C1NC(=S)NC1=O (stereo unspecified)
inactive: [1] 15.4% | [2] -1.75% | [3] 26% | [4] 13.6% | [5] -3.2% | [6] 18.1%

ClC(Cc1ccccc1)(c1ccccc1)c1ccccc1
inactive: [1] -26.6% | [2] 13.5% | [3] -0.8% | [4] -26.9% | [5] 13.8% | [6] -3.6%

NC(CSS(=O)(=O)O)C(=O)O (stereo unspecified)
inactive: [1] 3.05% | [2] -2.4% | [3] -1.55% | [4] -31.9% | [5] -12.8% | [6] 2.6%

COc1cc(C=Nc2ccc(N3CCOCC3)cc2)ccc1O
inactive: [1] -1.1% | [2] -3.45% | [3] -8.45% | [4] -18.6% | [5] 12.6% | [6] -1.25%

Cc1ccc(C(=O)OCC2OC(Cl)CC2OC(=O)c2ccc(C)cc2)cc1 (stereo unspecified)
inactive: [1] 22.6% | [2] -13.7% | [3] 26.8% | [4] -36% | [5] 2.85% | [6] -8.3%

CCOC(=O)c1ccc(N=Nc2c(N)nc(N)nc2N)cc1
inactive: [1] -10.4% | [2] 10.3% | [3] -1.7% | [4] -61.4% | [5] -0.15% | [6] -11%

CCOC(=O)c1cnc2n(c1=O)[C@H]1CCCC[C@@H]1N2
inactive: [1] 59% | [2] 5.55% | [3] -9.05% | [4] 9.75% | [5] 8.7% | [6] 5.65%

CC(Oc1cc2oc(=O)cc(-c3ccccc3)c2cc1Cl)C(=O)O (stereo unspecified)
inactive: [1] -13.6% | [2] 9.45% | [3] 7.05% | [4] 14.7% | [5] -9.35% | [6] -7.1%

CC1(C)C2CC[C@]3(C)C(C(=O)C=C4[C@@H]5C[C@@](C)(C(=O)O)CC[C@]5(C)CCC43C)[C@@]2(C)CC[C@@H]1OC1OC(C(=O)O)C(O)C(O)C1OC1OC(C(=O)O)C(O)C(O)C1O (stereo partly specified) (tested in a mixture with another compound)
inactive: [1] 5.65% | [2] -2.45% | [3] 2.7% | [4] -12.2% | [5] -3.55% | [6] -0.35%

Nc1ncnc2c1ncn2CCC(COCc1ccccc1)COCc1ccccc1
inactive: [1] 40.8% | [2] 0.4% | [3] 50.8% | [4] -10% | [5] 4.6% | [6] 11.7%

COc1c(C)c(OC)c(C(=O)CC(C)C)c(OC)c1C
inactive: [1] 0.4% | [2] 5.05% | [3] 35.2% | [4] 20.4% | [5] 19.7% | [6] -29.6%

CN(C)c1ccc(C=Nc2cc(S(=O)(=O)O)cc3cc(S(=O)(=O)O)cc(O)c23)cc1
inactive: [1] -22.9% | [2] -9.7% | [3] -14.7% | [4] 31.6% | [5] 12.4% | [6] 8.85%

COc1ccccc1/C=C1\CCC(CCN(C)C)(C2=CCCC2)C1=O (stereo unspecified)
inactive: [1] -3.05% | [2] -11.8% | [3] -27.5% | [4] 11.1% | [5] -17.7% | [6] 24.4%

CC(C)CCN(C(=O)CCl)c1ccccc1
inactive: [1] 59% | [2] 32.6% | [3] 52.4% | [4] 15.1% | [5] 33.5% | [6] 63.8%

COC1OC(CO)C(O)C(OCc2ccccc2)C1OCc1ccccc1 (stereo unspecified)
inactive: [1] -4.35% | [2] 0.5% | [3] -5.35% | [4] -10.3% | [5] -7.4% | [6] -19.3%

OC1CCSc2ccccc21 (stereo unspecified)
inactive: [1] 28.6% | [2] 10.3% | [3] 23.9% | [4] 9.7% | [5] 23.6% | [6] 23.2%

C=C(C)C1Cc2c(cc(OC)c3c(=O)c4cccc(O)c4oc23)O1 (stereo unspecified)
inactive: [1] 43.1% | [2] 15.4% | [3] -1.95% | [4] 25.4% | [5] -20.2% | [6] -21.4%

S=C1SC(=Nc2ccccc2)C(=Nc2ccccc2)N1c1ccccc1
inactive: [1] -21.1% | [2] -15.9% | [3] 6.7% | [4] -37.1% | [5] -19.5% | [6] -20.6%

CC(=O)OCC1OC(OCC[N+](C)(C)C)C(OC(C)=O)C(OC(C)=O)C1OC(C)=O (stereo unspecified)
inactive: [1] -1.65% | [2] 14.9% | [3] -15.6% | [4] -2.4% | [5] -7.35% | [6] 15.3%

CCOC(C)OCCCI (stereo unspecified)
inactive: [1] -25.8% | [2] -21.3% | [3] 3.5% | [4] -9.7% | [5] -13.3% | [6] 13.2%

CN(C)c1nc(OC2C(C3COC(C)(C)O3)OC3OC(C)(C)OC32)nc(N(C)C)n1 (stereo unspecified)
inactive: [1] 36.9% | [2] -9.65% | [3] 9.65% | [4] 26% | [5] -4.35% | [6] 2.15%

CCCNc1nc(C)nc2[nH]cc(C)c12
inactive: [1] 7.35% | [2] -5.1% | [3] -3.15% | [4] -31.1% | [5] -7.7% | [6] -7.65%

Nc1nc(-c2cc(C(c3ccccc3)c3ccccc3)nc(N)n2)cc(C(c2ccccc2)c2ccccc2)n1
inactive: [1] -6.45% | [2] 13.8% | [3] -24.6% | [4] 3.45% | [5] -2.3% | [6] 9.95%

O=C(CCl)Oc1cccc2cccnc12
inactive: [1] -8.75% | [2] 9% | [3] -1.35% | [4] -12.2% | [5] -2.45% | [6] -2.75%

COc1cc2c(cc1OC)C(C(=O)O)C(c1ccccc1)N(C)C2=O (stereo unspecified)
inactive: [1] -36.8% | [2] -11.8% | [3] -6.5% | [4] 19.4% | [5] -13.2% | [6] 3.25%

CCCCCCC1CCC(O)CC1 (stereo unspecified)
inactive: [1] 22.6% | [2] 2.95% | [3] -8.05% | [4] -0.15% | [5] 12.3% | [6] 41.1%

COc1n[nH]c(N)n1
inactive: [1] 8.3% | [2] 12.8% | [3] 3.8% | [4] 22.8% | [5] 25.6% | [6] 20.2%

Cc1ccc2ccccc2[n+]1CC(=O)c1ccc([N+](=O)[O-])cc1
inactive: [1] -16.8% | [2] -30.8% | [3] -9.3% | [4] 9.95% | [5] -11.2% | [6] -12.4%
